Compound activity deposited in PubChem by National Center for Advancing Translational Sciences (NCATS).
Compounds with a hit are over-represented: about 13% of the library has one in this group of screens.
A350 autofl: qHTS Assay for Spectroscopic Profiling in A350 Spectral Region. Compound autofluorescence, 340/450 nm, Alexa 350 dye-equivalents; hits give high values. hit rate 11% among 59,000. max dye-equivalent concentration, M; in the data active = max dye-equivalent concentration above about 10 nM; inconclusive = mostly about 1.1 nM to 9.6 nM
HADH2 inhib: qHTS Assay for Inhibitors of HADH2 (Hydroxyacyl-Coenzyme A Dehydrogenase, Type II) | AID 886, 2007 | hit rate 3.4% among 73,000 | recombinant HADH2, NADH fluorescence, beta-hydroxybutyryl-CoA | 3-hydroxyacyl-CoA dehydrogenase type-2 (Homo sapiens), Q99714 | Potency, µM (top dose mostly 57.1 µM), inactives show top-dose activity change, negative = inhibition, hits mostly inhibitors; note: potency is the fitted concentration of half-maximal effect; % is set by controls: 0 for no effect and ±100 for the full control effect; nearly all actives have a fitted effect of over 60% in size
Target sequence (Q99714 whole entry, looked up, one chain of several): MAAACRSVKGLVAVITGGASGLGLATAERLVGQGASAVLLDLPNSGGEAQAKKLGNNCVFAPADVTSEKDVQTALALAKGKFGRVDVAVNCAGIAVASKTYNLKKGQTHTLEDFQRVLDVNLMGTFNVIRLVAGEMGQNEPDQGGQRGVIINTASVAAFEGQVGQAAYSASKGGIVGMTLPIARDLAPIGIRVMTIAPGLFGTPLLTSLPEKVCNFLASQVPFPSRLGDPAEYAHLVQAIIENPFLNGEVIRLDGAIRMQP
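E. coli-expressed His-tagged HADH2 tested at 20 nM in alkaline Tris buffer (pH 9.0); oxidation of 90 uM beta-hydroxybutyryl-CoA with 1 mM NAD+ tracked fluorimetrically for 4 min.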
AID923: qHTS Assay for Allosteric/Competitive Inhibitors of Caspase-1: Spectroscopic Profiling in AFC Spectral Region; compound fluorescence, AFC spectral region (405/520 nm); Potency, µM (series often up to 57.5 µM), for the others: at the top dose fluorescence increase, most hits filed as activators; hit rate 1.1% among 75,000; note: potency is the fitted concentration of half-maximal effect; 0% is about no effect
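Baseline compound fluorescence (AFC region, 405 nm ex/520 nm em) taken from the intercept of kinetic reads with 50 nM caspase-1 and 5 uM Ac-WEHD-AFC; normalized to an on-plate AFC standard curve; compounds titrated up to 57 uM.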
4-MU autofl: qHTS Assay for Spectroscopic Profiling in 4-MU Spectral Region; hit rate 11% among 59,000; max dye-equivalent concentration, M; compound autofluorescence, 340/450 nm, 4-MU equivalents; hits give high values; AID 589, 2007; in the data active = max dye-equivalent concentration above about 10 nM; inconclusive = mostly about 1.1 nM to 9.6 nM
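Compounds in 100 mM Tris, pH 8.0, incubated 15 min at room temperature, then fluorescence read at 340 nm excitation/450 nm emission. Signal converted to 4-MU dye-equivalent concentration using an on-plate six-point 4-MU standard curve.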
HSD17B inhib: qHTS Assay for Inhibitors of HSD17B4, hydroxysteroid (17-beta) dehydrogenase 4; AID 893, 2007; Potency, µM (series often up to 57.1 µM), without a hit: top-dose activity change, negative = inhibition, hits mostly inhibitors; recombinant HSD17B10, NADH fluorescence kinetic; hit rate 7.6% among 75,000;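 note: the protocol describes HADH2 (HSD17B10) and not the HSD17B4 of the title; potency is the fitted concentration of half-maximal effect; % is set by controls: 0 for no effect and ±100 for the full control effect; nearly all actives have a fitted effect of over 70% in size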
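Enzyme plus compound, 15 min room temperature; substrate mix added (NAD+ 1 mM, beta-hydroxybutyryl-CoA 90 uM final); plates read kinetically for NADH fluorescence. HADH2 was His-tagged, E. coli-derived, 20 nM.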
Starred values were filed as active, the others as inactive; [ ] = another dose, or the depositor's remark. Unless noted, calls come from the whole dose curve; as a rule, active = well fitted curve in the direction sought with a large enough effect; inconclusive = small, poorly fitted or top-dose-only effect, or another doubt; inactive = no such curve, though single readings can be large; an effect the other way counts as inactive or inconclusive.

For CCCCCCN(CCCCCC)C(=O)Cc1c(-c2ccc(Cl)cc2)[nH]c2ccc(Cl)cc12 the results were HADH2 inhib -4.2%, AID923 2.7% and HSD17B inhib 31.6µM*.
For C1OCOCO1 the results were HADH2 inhib -5.2%, AID923 -3.4% and HSD17B inhib 3.1%.
CCOC(=O)N1CCC(N(CCCOC)C(=O)Nc2cccc(OC)c2)CC1 was read as A350 autofl 1.87e-08M*, HADH2 inhib 4.9%, AID923 -1.8%, 4-MU autofl 1.4e-08M* and HSD17B inhib 7.3%.
`O=C1NC(=O)c2cc(NC(=O)C3CCCCC3)ccc21` gave A350 autofl 1.71e-07M*, HADH2 inhib inconclusive, AID923 1.0%, 4-MU autofl 1.55e-07M* and HSD17B inhib 25.1µM*.
Screening Cc1cc(NC(=O)CSc2ccc3nnc(-c4ccc(F)cc4)n3n2)no1 returned A350 autofl 2.23e-08M*, HADH2 inhib -13.2%, AID923 4.5%, 4-MU autofl 1.76e-08M* and HSD17B inhib 31.6µM*.
Screening Cc1ccccc1C(=O)Nc1ccccc1 returned HADH2 inhib -5.2%, AID923 -0.8% and HSD17B inhib 6.6%.
N#Cc1ccc(CN2CC[C@@]3(CCCN(C(=O)c4cnccn4)C3)C2)cc1 was read as A350 autofl inactive, HADH2 inhib 0.7%, AID923 1.4%, 4-MU autofl inactive and HSD17B inhib 2.5%.
Screening CC(=O)Nc1cccc(NC(=O)CCn2c(=O)sc3ccccc32)c1 returned A350 autofl inactive, HADH2 inhib -0.8%, AID923 -0.8%, 4-MU autofl inactive and HSD17B inhib 0.2%.
Screening CCSc1sccc1C1C(C#N)=C(N)N(c2cccnc2)C2=C1C(=O)CCC2 (configuration not stated) returned A350 autofl inconclusive, HADH2 inhib inconclusive, AID923 9.8%, 4-MU autofl inconclusive and HSD17B inhib 31.6µM*.
O=S(=O)(c1ccccc1)N1CCC2(CCCN(Cc3ccccc3)C2)CC1 was read as A350 autofl inactive, HADH2 inhib -3.6%, AID923 0.0%, 4-MU autofl inactive and HSD17B inhib -4.0%.
CCOC(=O)N1CCC(N(C(=O)Nc2cccc(OC)c2)C(C)CC)CC1 (configuration not stated) was read as A350 autofl inactive, HADH2 inhib -0.4%, AID923 -0.6%, 4-MU autofl inactive and HSD17B inhib 4.0%.
CC[C@@]1(O)C(=O)OCc2c1cc1n(c2=O)Cc2cc3c(CN(C)C)c(O)ccc3nc2-1 was read as A350 autofl 6.11e-08M*, HADH2 inhib -26.3%[11.4 µM], AID923 3.16µM*, 4-MU autofl 5.21e-08M* and HSD17B inhib -0.3%[11.4 µM].
For O=C(O)/C=C(/C(=O)O)[C@]12CCN3CC4=CCO[C@@H]5CC(=O)N[C@@H]1[C@H]5[C@H]4C[C@H]32 the results were A350 autofl inactive, HADH2 inhib 13.3%[11.4 µM], AID923 -0.1%[11.5 µM], 4-MU autofl inactive and HSD17B inhib 1.4%[11.4 µM].
Cc1ccccc1CSc1ncc(C#N)c(N)n1 was read as A350 autofl inconclusive, HADH2 inhib -2.1%, AID923 10.2%, 4-MU autofl 1.8e-08M* and HSD17B inhib -9.8%.
COc1ccc(COC(=O)N/N=C2/C[C@@H](O)[C@@H](O)[C@@H]3[C@H]4C(=O)N(c5ccc(F)cc5F)C(=O)[C@@H]4CC[C@H]23)cc1 was read as HADH2 inhib 3.0%[11.4 µM], AID923 -0.8%[11.5 µM] and HSD17B inhib 3.5%[11.4 µM].
Screening COc1cccc(C(=O)Cn2c(=O)n(CC3CCCO3)c(=O)c3ccccc32)c1 (configuration not stated) returned A350 autofl inactive, HADH2 inhib -3.7%, AID923 -1.0%, 4-MU autofl inactive and HSD17B inhib -1.4%.
